# Reference: PubChem BioAssay (NCATS)
# Values joined by “and” are separate entries in the source; they are usually repeats but may differ in a detail not shown here. Equal values may be shown once. Inconclusive results are not listed. Some structures have more than one record in an assay (separate samples or runs), and their calls can disagree. Active and inactive are the calls of the source. The call rests on the fitted dose curve; in most records, active means well fitted curve in the direction sought with a large enough effect; inconclusive means small, poorly fitted or top-dose-only effect, or another doubt; inactive means no such curve, though single readings can be large; an effect the other way counts as inactive or inconclusive.
# What was measured:
# [1] = target: Cytochrome P450 3A4 (Homo sapiens) (UniProt P08684); test: qHTS Assay for Inhibitors and Substrates of Cytochrome P450 3A4 (AID 884); further: potency means the concentration at half of the fitted maximal effect; nearly all actives have a fitted effect of over 50% in size
# Outline: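 20 nM human CYP3A4 with 25 uM Luciferin-PPXE (at KM) in 200 mM KPO4, preincubated 10 min with compound; NADPH regeneration started a 60 min RT reaction. Luciferin detected by luminescence, normalized to 57 uM ketoconazole as full inhibition.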
# [2] = target: Cytochrome P450 3A4 (Homo sapiens) (UniProt P08684); test: qHTS Assay for Activators of Cytochrome P450 3A4 (AID 885); further: nearly all actives have a fitted effect of over 65% in size
# Outline: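 Steps: enzyme/substrate mix dispensed; compound added, 10 min RT; NADPH regeneration solution added, 60 min RT; luciferin detection buffer stops reaction; 20 min later luminescence measured.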
# [3] = target: Cytochrome P450 2D6 (Homo sapiens) (UniProt P10635); test: qHTS Assay for Inhibitors and Substrates of Cytochrome P450 2D6 (AID 891); further: nearly all actives have a fitted effect of over 60% in size; further: potency means the concentration at half of the fitted maximal effect
# Outline: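 Human CYP2D6 (5 nM) with 30 uM Luciferin-ME EGE (at Km) in 100 mM KPO4, compound preincubated 10 min, then NADPH regeneration system for 60 min at room temperature. Luciferin read by luminescence; normalized to 1.43 uM quinidine.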
# [4] = target: Cytochrome P450 2C19 (Homo sapiens) (UniProt P33261); test: qHTS Assay for Inhibitors and Substrates of Cytochrome P450 2C19 (AID 899); further: nearly all actives have a fitted effect of over 60% in size; further: potency means the concentration at half of the fitted maximal effect
# Outline: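 Luminescent read-out of luciferin formed from Luciferin-H EGE (10uM, equal to KM). Enzyme 5nM in 50mM KPO4; compound added, 10 min at 37C, then NADPH regenerating system for 60 min at 37C. Full inhibition defined by 57uM ketoconazole.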
# Chain of Cytochrome P450 2D6 (Homo sapiens) (P10635 whole entry, looked up): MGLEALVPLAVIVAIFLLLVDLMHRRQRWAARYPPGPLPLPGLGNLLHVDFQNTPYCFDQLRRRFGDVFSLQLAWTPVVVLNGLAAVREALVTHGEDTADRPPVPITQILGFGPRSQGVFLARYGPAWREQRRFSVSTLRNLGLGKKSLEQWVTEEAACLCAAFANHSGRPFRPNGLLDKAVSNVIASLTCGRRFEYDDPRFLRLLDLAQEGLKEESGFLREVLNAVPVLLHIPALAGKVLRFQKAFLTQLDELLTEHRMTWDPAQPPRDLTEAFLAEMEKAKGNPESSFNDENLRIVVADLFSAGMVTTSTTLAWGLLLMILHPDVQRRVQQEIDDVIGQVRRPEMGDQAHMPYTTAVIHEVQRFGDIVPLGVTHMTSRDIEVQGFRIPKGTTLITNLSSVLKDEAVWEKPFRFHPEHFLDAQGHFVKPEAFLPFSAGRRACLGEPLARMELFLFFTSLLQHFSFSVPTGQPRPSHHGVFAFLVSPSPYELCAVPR
# Chain of Cytochrome P450 3A4 (Homo sapiens) (P08684 whole entry, looked up): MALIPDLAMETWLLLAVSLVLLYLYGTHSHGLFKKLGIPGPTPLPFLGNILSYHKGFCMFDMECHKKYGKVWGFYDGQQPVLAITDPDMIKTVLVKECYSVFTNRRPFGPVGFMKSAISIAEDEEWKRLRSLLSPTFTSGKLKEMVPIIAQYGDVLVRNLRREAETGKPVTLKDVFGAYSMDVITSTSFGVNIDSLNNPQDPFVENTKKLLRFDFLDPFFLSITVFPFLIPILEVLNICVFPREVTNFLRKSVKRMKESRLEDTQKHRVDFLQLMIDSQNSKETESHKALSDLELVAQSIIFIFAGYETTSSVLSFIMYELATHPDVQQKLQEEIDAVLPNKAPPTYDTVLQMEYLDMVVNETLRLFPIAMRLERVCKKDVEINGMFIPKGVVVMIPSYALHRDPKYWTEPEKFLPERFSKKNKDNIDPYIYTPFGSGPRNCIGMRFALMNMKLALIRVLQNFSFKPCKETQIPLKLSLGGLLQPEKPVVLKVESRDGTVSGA
# Chain of Cytochrome P450 2C19 (Homo sapiens) (P33261 whole entry, looked up): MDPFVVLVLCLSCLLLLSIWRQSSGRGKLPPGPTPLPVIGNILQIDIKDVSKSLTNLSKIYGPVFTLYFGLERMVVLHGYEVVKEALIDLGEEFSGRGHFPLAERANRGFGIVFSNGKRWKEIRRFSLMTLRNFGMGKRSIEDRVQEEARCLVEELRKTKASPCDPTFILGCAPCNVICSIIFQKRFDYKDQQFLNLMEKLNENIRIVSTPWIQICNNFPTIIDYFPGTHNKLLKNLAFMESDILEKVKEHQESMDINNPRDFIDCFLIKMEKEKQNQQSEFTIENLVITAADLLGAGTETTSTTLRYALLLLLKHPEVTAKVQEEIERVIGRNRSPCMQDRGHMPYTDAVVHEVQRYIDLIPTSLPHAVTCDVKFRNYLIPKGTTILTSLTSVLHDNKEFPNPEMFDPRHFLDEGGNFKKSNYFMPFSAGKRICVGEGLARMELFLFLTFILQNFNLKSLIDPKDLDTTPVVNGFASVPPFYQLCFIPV
SMILES,Potency [1],"activity change, positive = activation [2]",Potency [3],Potency [4],Potency [2]
CC(=O)OCC1OC(C#Cc2ccc(C)cc2C)C=CC1OC(C)=O (stereo not given),3.16 µM (active),-83.4% [at 11.4 µM] (inactive),3.98 µM (active),,
C/C=C/OC(=O)NC(c1ccccc1)[C@]1(C(C)=O)CCOC1=O (stereo not given in full),0.0316 µM (active),-81.2% [at 11.4 µM] (inactive),inactive,0.158 µM (active),
CO[C@H]1COC(=O)C/C=C\[C@H](C)[C@@H](NS(=O)(=O)c2ccc(C)cc2)COC(=O)C/C=C\[C@@H]1C,3.16 µM (active),-67.8% [at 11.4 µM] (inactive) and -95.2% [at 11.4 µM] (inactive),inactive,,
C=CCC1C=CC(Oc2ccc(OC)cc2)C(COC(=O)c2ccc(Br)cc2)O1 (stereo not given),3.16 µM (active),-92.4% [at 11.4 µM] (inactive),,3.16 µM (active),
CC(=O)OC[C@@H]1O[C@@H](O/N=C2/C[C@@H](O)[C@@H](O)[C@@H]3[C@@H]4C(=O)N(Cc5ccc6c(c5)OCO6)C(=O)[C@H]4CC[C@H]23)[C@H](OC(C)=O)[C@H](OC(C)=O)[C@@H]1OC(C)=O,5.01 µM (active),-74.2% [at 11.4 µM] (inactive),3.16 µM (active),,
COc1ccc(C#CC2C=CC(Oc3cc(C)cc(C)c3)C(CO)O2)cc1 (stereo not given),1.58 µM (active),-94.5% [at 11.4 µM] (inactive),3.98 µM (active),0.0631 µM (active),
COc1cccc([C@H]2Oc3ccc(OC)cc3/C(=N\O[C@@H]3O[C@H](COC(C)=O)[C@H](OC(C)=O)[C@H](OC(C)=O)[C@H]3OC(C)=O)[C@@H]2O)c1,3.16 µM (active),-77% [at 11.4 µM] (inactive),3.16 µM (active),,
C=CC[C@@H]1C=C[C@H](O/N=C(\C)CCN2CCCCc3nc(C)c(C)cc32)[C@H](CO)O1,3.98 µM (active),-81.7% [at 11.4 µM] (inactive),3.98 µM (active),,
COC(=O)C/C=C\[C@@H](C)[C@@H](/C=N\OC[C@@H](O)COCc1ccco1)NS(=O)(=O)c1ccc(C)cc1,3.16 µM (active),-107% [at 11.4 µM] (inactive),inactive,,
CO[C@H]1COC(=O)[C@@H](Cc2ccccc2)NC(=O)[C@@H](C)COC(=O)CCC[C@@H]1C,3.16 µM (active),-63.9% [at 11.4 µM] (inactive),inactive,,
COc1ccc(O[C@H]2C=C[C@@H](c3ccccc3)O[C@H]2COC(=O)CC/C(C)=N/O[C@@H]2O[C@H](COC(C)=O)[C@H](OC(C)=O)[C@H](OC(C)=O)[C@H]2OC(C)=O)cc1,5.01 µM (active),-91.6% [at 11.4 µM] (inactive),3.16 µM (active),1.58 µM (active),
COCC#Cc1ccc(C2C(C)CCC3C(=O)N4C(CCC(C)C4c4ccc(C#CCOC)cc4)C(=O)N32)cc1 (stereo not given),1.26 µM (active),-65.6% [at 11.4 µM] (inactive),inactive,inactive,
C=C(C)C(O)/C=C/c1ccc(OC)cc1 (stereo not given),5.01 µM (active),-85.8% [at 11.4 µM] (inactive),inactive,,
COC(=O)c1cccc(C23CC4(C2)[C@H](CN(Cc2cccnc2)[C@@H]4c2ccccc2)C3c2ccc(Cl)nc2)c1 (stereo not given in full),2 µM (active),,,,inactive
C=C(C)C(O)/C=C/c1ccc(C)cc1 (stereo not given),3.98 µM (active),-72.8% [at 11.4 µM] (inactive),inactive,,
COc1ccc(/C=C/C2=CC3(C)CC2(C)C(c2ccc(OC)cc2)CC3=O)cc1 (stereo not given),5.01 µM (active),-60.7% [at 11.4 µM] (inactive),inactive,inactive,
CC(C)(C)c1ccc(OC2C(O)COC2/C=C/C#Cc2ccccc2)cc1 (stereo not given),3.16 µM (active) and 3.98 µM (active),-77.1% [at 11.4 µM] (inactive) and -67.5% [at 11.4 µM] (inactive),inactive,3.16 µM (active) and inactive,
CCOC(=O)OCC1OC(C#Cc2ccccc2)C=CC1OC(=O)OCC (stereo not given),3.98 µM (active),-79.4% [at 11.4 µM] (inactive),inactive,2.51 µM (active),
